The source of these data is the supplement of paper PMC9177965.

Values joined by “and” are separate entries in the source; they are usually repeats but may differ in a detail not shown here. Equal entries are not always repeated.

The test system of this assay is HT29 sg-Ctrl (RNF43 wildtype). In words: cell viability activity relative to DMSO (negative = inhibition); higher = more viable cells (less growth inhibition). As to conditions: 5 µM; 96 h. The protocol:
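Broad Repurposing Library primary screen at a single dose of 5 uM. HT29 sg-Ctrl and HT29 RNF43 G659fs CRISPR-edited isogenic cells were seeded at 2500 cells/well in 384-well plates in duplicate and treated for 96 h. Viability was read by CellTiter-Glo and reported as % activity relative to DMSO, with MG132 as the positive control (negative = growth inhibition).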
Regarding `C=C1[C@@H](C)[C@H]2[C@H](Cc3ccccc3)NC(=O)[C@]23OC(=O)/C=C/[C@H](O)CCC[C@@H](C)C/C=C/[C@H]3[C@@H]1O`, the cell viability activity was -36.1%.

Consider `C/C1=C/C[C@@H](/C(C)=C/c2csc(C)n2)OC(=O)C[C@H](O)C(C)(C)C(=O)[C@H](C)[C@@H](O)[C@@H](C)CCC1`, for which the cell viability activity was -42.3%.

For the compound `C[C@]12CC[C@H](O)C[C@H]1CC[C@@H]1[C@@H]2C[C@@H](O)[C@]2(C)[C@@H](C3=CC(=O)OC3)CC[C@]12O`, the cell viability activity is -79.8%.

In the case of `Cc1sc2c(c1C)C(c1ccc(Cl)cc1)=N[C@@H](CC(=O)Nc1ccc(O)cc1)c1nnc(C)n1-2`, the cell viability activity was -59.2%.

With `c1ccc2c(c1)[I+]c1ccccc1-2`, the cell viability activity is -52.1%.

With `Clc1cccc(SC2CCNCC2)n1`, the cell viability activity is -64.7%.

As for `CO[C@H]1C[C@H](O[C@H]2CC[C@@]3(C)[C@H](CC[C@@H]4[C@@H]3CC[C@]3(C)[C@@H](C5=CC(=O)OC5)[C@@H](OC(C)=O)C[C@]43O)C2)O[C@@H](C)[C@@H]1O`, the cell viability activity is -90.4%.

For `CC(C)[C@]12O[C@H]1[C@@H]1O[C@]13[C@]1(O[C@H]1C[C@H]1C4=C(CC[C@@]13C)C(=O)OC4)[C@@H]2O`, the cell viability activity is -87.8% and -92.2%.

In the case of `N#Cc1cn([C@@H]2O[C@H](CO)[C@@H](O)[C@H]2O)c2ncnc(N)c12`, the cell viability activity is -89.9%.

For the compound `COc1ccc(CCN2CCC(Nc3nc4ccccc4n3Cc3ccc(F)cc3)CC2)cc1`, the cell viability activity is -3.92%.

As for `CCNC(=O)C[C@@H]1N=C(c2ccc(Cl)cc2)c2cc(OC)ccc2-n2c(C)nnc21`, the cell viability activity is -59.5%.

As to `NC(=O)c1cn([C@@H]2O[C@H](CO)[C@@H](O)[C@H]2O)c2ncnc(N)c12`, the cell viability activity was -93%.

Take `C/C=C(\C)C(=O)N[C@@H](c1ccccc1)[C@@H](O)C(=O)O[C@H]1C[C@@]2(O)[C@@H](OC(=O)c3ccccc3)[C@@H]3[C@]4(OC(C)=O)CO[C@@H]4C[C@H](O)[C@@]3(C)C(=O)[C@H](OC(C)=O)C(=C1C)C2(C)C`: the cell viability activity is -69.3%.

As to `CC[C@@]1(O)C(=O)OCc2c1cc1n(c2=O)Cc2cc3ccccc3nc2-1`, the cell viability activity is -91.5%.

Take `COc1cc2cc(c1Cl)N(C)C(=O)C[C@H](OC(=O)C(C)C)[C@]1(C)O[C@@H]1[C@H](C)[C@@H]1C[C@@](O)(NC(=O)O1)[C@H](OC)/C=C/C=C(\C)C2`: the cell viability activity is -61.7%.

Turning to `Cn1c(COP(=O)(NCCBr)NCCBr)cnc1[N+](=O)[O-]`, the cell viability activity was -27.3%.

`C[C@H]1CCC/C=C/[C@@H]2C[C@H](O)C[C@H]2[C@H](O)/C=C/C(=O)O1`: the cell viability activity is -98.3% and -96.8%.

For `COc1cccc2c1C(=O)c1c(O)c3c(c(O)c1C2=O)C[C@@](O)(C(=O)CO)C[C@@H]3O[C@H]1C[C@H](N2CCO[C@H](OC)C2)[C@H](O)[C@H](C)O1`, the cell viability activity is -95.3%.

Regarding `C/C(=C\c1csc(C)n1)[C@@H]1C[C@@H]2O[C@@H]2CCC[C@H](C)[C@H](O)[C@@H](C)C(=O)C(C)(C)[C@@H](O)CC(=O)O1`, the cell viability activity is -51.9%.

For `CC(=O)O[C@@]12CO[C@@H]1C[C@H](O)[C@@]1(C)C(=O)[C@H](O)C3=C(C)[C@@H](O)C[C@@](O)([C@@H](OC(=O)c4ccccc4)[C@H]21)C3(C)C`, the cell viability activity was -62.6%.

With `CC[C@@H]1/C=C/C=C/C[C@H](C)[C@H](O)[C@](C)(O)C(=O)[C@H](C)[C@@H](O)[C@H](C)C(=O)[C@H](C)[C@@H](O)[C@H](C)/C=C/C(=O)O[C@H]2[C@@H](C)[C@@H](CC1)O[C@@]1(CC[C@@H](C)[C@@H](C[C@H](C)O)O1)[C@@H]2C`, the cell viability activity was -42.2%.

As for `CC(C)(C)c1cc(C=C(C#N)C#N)cc(C(C)(C)C)c1O`, the cell viability activity is -67.3%.

With `CC[C@H]1CN2CCc3cc(OC)c(OC)cc3[C@@H]2C[C@@H]1C[C@H]1NCCc2cc(OC)c(OC)cc21`, the cell viability activity is -92.7% and -98.3%.

Turning to `C[C@@]1(CO)[C@H](O)CC[C@@]2(C)[C@H]1CC[C@H]1C[C@@H]3C[C@@]12CC[C@]3(O)CO`, the cell viability activity was -34.1%.

Consider `COC(=O)NC(=S)Nc1ccccc1NC(=S)NC(=O)OC`, for which the cell viability activity was -38.9%.

For the compound `C[C@@H]1O[C@@H](O[C@H]2C[C@@H](O)[C@]3(CO)[C@H]4[C@H](O)C[C@]5(C)[C@@H](C6=CC(=O)OC6)CC[C@]5(O)[C@@H]4CC[C@]3(O)C2)[C@H](O)[C@H](O)[C@H]1O`, the cell viability activity was -87.7% and -89.1%.

As for `O=[N+]([O-])C=Cc1ccc2c(c1)OCO2`, the cell viability activity was -21%.

On to `C/C(=C\c1csc(C)n1)[C@@H]1C[C@@H]2O[C@]2(C)CCC[C@H](C)[C@H](O)[C@@H](C)C(=O)C(C)(C)[C@@H](O)CC(=O)O1`, for which the cell viability activity was -72.3%.

Regarding `C[C@@H]1O[C@@H](O[C@@H]2C=C3CC[C@@H]4[C@H](CC[C@]5(C)[C@@H](c6ccc(=O)oc6)CC[C@]45O)[C@@]3(C)CC2)[C@H](O)[C@H](O)[C@H]1O`, the cell viability activity is -87.4%.

Take `COc1cc([C@@H]2c3cc4c(cc3[C@H](O)[C@H]3COC(=O)[C@H]23)OCO4)cc(OC)c1OC`: the cell viability activity is -58.2%.

As to `COc1cc2c(c(OC)c1OC)-c1ccc(OC)c(=O)cc1[C@@H](NC(C)=O)CC2`, the cell viability activity is -46.1% and -57.8%.

In the case of `CC[C@@H](C(=O)[C@@H](C)[C@@H](O)[C@H](C)[C@@H]1O[C@@H]([C@@H](CC)C(=O)O)CC[C@@H]1C)[C@H]1O[C@]2(C=C[C@@H](O)[C@]3(CC[C@@](C)([C@H]4CC[C@](O)(CC)[C@H](C)O4)O3)O2)[C@H](C)C[C@@H]1C`, the cell viability activity is -71.9%.

Regarding `CN(C)C(=S)SSC(=S)N(C)C`, the cell viability activity is -69%.

For `CC1CC(C)C(=O)C(C(O)CC2CC(=O)NC(=O)C2)C1` (stereo not given), the cell viability activity is -81.2%.

Turning to `C[C@]12CC[C@H](O)C[C@H]1CC[C@@H]1[C@@H]2CC[C@]2(C)[C@@H](C3=CC(=O)OC3)CC[C@]12O`, the cell viability activity is -86.7%.

`COC(=O)C[C@](O)(CCC(C)(C)O)C(=O)O[C@@H]1C(OC)=C[C@]23CCCN2CCc2cc4c(cc2[C@H]13)OCO4`: the cell viability activity was -83.6%.

With `CCN(CC)CCO[C@H]1CC[C@@]2(C)C(=CC[C@@H]3[C@@H]2CC[C@]2(C)C(=O)CC[C@@H]32)C1`, the cell viability activity was -52.8%.

In the case of `O=C1C=C2C=C[C@@H]3C[C@@]2(O1)[C@H]1CCCCN31`, the cell viability activity was -6.19%.

Turning to `CN1CCN(c2cccc3[nH]c(=O)oc23)CC1`, the cell viability activity was -54.8%.

Consider `Oc1cccc2cccnc12`, for which the cell viability activity is -34.8%.
